Luc counter = Counterscreen for Luciferase (Kinase-Glo TM) Inhibition | Kinase-Glo luciferase, ATP luminescence, 8 min | Potency, µM (doses to about 38.3 µM), for inactives: top-dose activity change, negative = inhibition, most hits filed as inhibitors | 200,000 tested, 0.28% active | AID 1379, 2008; also: nearly all actives have a fitted effect of over 60% in size
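Compounds were added to a substrate mix at pH 7.2 (50 mM imidazole, 10 uM ATP, within the enzyme's linear range), followed by Kinase-Glo detection reagent; luminescence was measured after 8 minutes at ambient temperature.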
RORg inh = qHTS for inhibitors of ROR gamma transcriptional activity; Drosophila S2 Gal4-RORgamma UAS-luciferase reporter, 20 h; Nuclear receptor ROR-gamma (Mus musculus), P51450; 310,000 tested, 5.4% active; AID 2551, 2010; Potency, µM (doses to about 53.6 µM), inactives show top-dose activity change, negative = inhibition, hits mostly inhibitors; also: nearly all actives have a fitted effect of over 60% in size
Target sequence (P51450 whole entry, looked up, the tested form may be a part): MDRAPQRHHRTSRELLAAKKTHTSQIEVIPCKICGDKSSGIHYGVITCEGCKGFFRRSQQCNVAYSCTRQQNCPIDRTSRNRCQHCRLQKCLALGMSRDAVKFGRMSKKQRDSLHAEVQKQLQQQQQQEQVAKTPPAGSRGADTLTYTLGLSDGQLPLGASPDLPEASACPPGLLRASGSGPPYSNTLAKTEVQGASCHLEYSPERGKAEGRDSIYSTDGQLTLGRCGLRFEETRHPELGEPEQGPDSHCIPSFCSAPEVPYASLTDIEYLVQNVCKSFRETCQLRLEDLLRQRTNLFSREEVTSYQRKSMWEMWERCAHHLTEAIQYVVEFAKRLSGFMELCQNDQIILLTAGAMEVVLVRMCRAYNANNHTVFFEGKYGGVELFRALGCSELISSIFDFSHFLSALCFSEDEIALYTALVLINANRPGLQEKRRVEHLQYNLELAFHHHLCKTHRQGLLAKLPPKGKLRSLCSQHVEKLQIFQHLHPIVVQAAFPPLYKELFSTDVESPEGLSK
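In this cell-based reporter format, copper sulfate (700 uM final) drives Gal4–ROR gamma fusion expression from a metallothionein promoter in Drosophila Schneider cells; compounds preincubated 1 hr, reporter read after 20 hr at ambient temperature.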
Gal4-VP16 FLuc = VP16 counterscreen qHTS for inhibitors of ROR gamma transcriptional activity. Drosophila S2 Gal4-VP16 UAS-luciferase, luminescence, 20 h. Potency, µM (top dose mostly 53.6 µM), for the others: top-dose activity, negative = inhibition, usual class: inhibitors. 310,000 tested, 3.5% active. AID 2546, 2010;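 also: Gal4-VP16 expression switched on by copper sulfate through the metallothionein promoter; nearly all actives have a fitted effect of over 50% in size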
* marks the source's active call; other numbers are inactive results; ? = inconclusive; . = no result given; [ ] = remark or other dose. Shown are actives, neighbours in structure and some others; about 6.4% of the full set was active somewhere. Calls follow the shape of the dose curve; as a rule, active = well fitted curve in the direction sought with a large enough effect; inconclusive = small, poorly fitted or top-dose-only effect, or another doubt; inactive = no such curve, though single readings can be large; an effect the other way counts as inactive or inconclusive. % is scaled to controls: 0 for no effect and ±100 for the full control effect; potency is read from the fitted curve at half-maximal effect.

SMILES	Luc counter	RORg inh	Gal4-VP16 FLuc
COc1ccc(/C=C2\SC(=S)NC2=O)cc1OS(=O)(=O)c1ccc(NC(C)=O)cc1	-1%	-20%	-3%
COC(=O)c1ccccc1S(=O)(=O)NNC(=O)c1ccccc1-n1cccc1	.	-29%	-1%
OC1CCC2Cc3ccccc3N=C12 (centres undefined)	3%	9%	-9%
Fc1cccc(NC(=S)Nc2cccc3ccccc23)c1	.	29%	-3%
COC(=O)C1=C[C@@H](C(=O)OC)C2C3=C(C(=O)[C@@]2(C)NC(=O)c2ccccc2)[C@H](c2ccccc2)n2c(=O)n(-c4ccccc4)c(=O)n2[C@@H]3C1 (some centres undefined)	.	0%	-9%
NC(=O)c1ccccc1N/C=C/C(=O)c1ccc(Cl)cc1Cl	11µM*	0.63µM*	4µM*
CC(C)(C)C(=O)/C(=C/c1ccc(Cl)cc1)n1cncn1	.	?	-20%
Cc1ccc(C)c(/C=N/NC(=S)NC(C)C)c1	-5%	2.2µM*	3.2µM*
COc1ccc(-c2cc(C(F)(F)F)nc(SCC(=O)N3CCOCC3)n2)cc1OC	2%	?	-18%
Cc1ccc(Cc2cnc(NC(=O)/C(C#N)=C/c3ccc(-c4ccccc4[N+](=O)[O-])o3)s2)cc1	-1%	2.2µM*	4.5µM*
CC(=O)N1CCN(c2ccc(NC(=O)c3ccc([N+](=O)[O-])o3)cc2Cl)CC1	.	-27%	?
CC(C)(C)CN1CCC(Oc2cccc(C(=O)NCCCOc3cccnc3)c2)CC1	.	-3%	-2%
CN(C)S(=O)(=O)c1cccc(NC(=S)Nc2ccc(Cl)cc2Cl)c1	5%	20µM*	?
COC(=O)CCC(=O)Nc1ccc(NC(=O)CCC(=O)OC)cc1	0%	-35%	5%
COc1cc(OC)cc(C(=O)N2CCN(Cc3ccccc3Br)CC2)c1	-1%	15%	-1%
COc1ccc2c(c1)C(=O)/C(=C/C=C/c1ccccc1)CC2	-5%	-14%	-14%
O=C(NCCc1ccccc1C(F)(F)F)C1CCC(=O)N(CCCN2CCCC2=O)C1 (centres undefined)	.	-5%	10%
c1ccc([C@H]2NCCc3c2[nH]c2ccccc32)cc1	.	-1%[10 µM]	-10%[10 µM]
O=C(CN1c2ccccc2Sc2ccccc21)NNC(=S)Nc1ccc(Cl)cc1Cl	0%	13µM*	?
CCS(=O)(=O)c1ccc(OC)c(N=Nc2ccc(O)c3ncccc23)c1	-11%	1µM*	?
O=C(NC1CCCCC1)NC1CC2CCC(C1)N2C(=O)NCc1ccccc1 (centres undefined)	0%	0%	-9%
COc1ccc(CC(=O)NCc2ccccc2)cc1	.	34%	8%
COc1cc(NC(=S)Nc2ccc(OC(F)F)cc2)cc(OC)c1	.	10µM*	?
O=C(/C(=C(\O)c1ccccc1)c1ncc[nH]1)c1ccccc1	1%	13µM*	?
O=S1(=O)N=C(Nc2nc3c(s2)CCCC3)c2ccccc21	-13%	0.45µM*	1.3µM*
SMILES	Luc counter	RORg inh	Gal4-VP16 FLuc
Cc1cccc(NC(=O)CCC(=O)N/N=C/c2cc([N+](=O)[O-])ccc2O)c1	3%	8.9µM*	-7%
C/C(CC(=O)NC(C)(C)C)=N\NC(=O)c1ccccc1N	1%	?	-2%
CCOC(=O)/C=C/C(=O)OCC(=O)N1CCN(C(=O)c2ccco2)CC1	.	11µM*	?
COC(=O)/C=C1/S/C(=N/NC(=O)c2ccccc2)NC1=O	-1%	2.8µM*	0%
CCOc1cc2[nH]c(=S)n(Cc3ccc(C(=O)O)cc3)c(=O)c2cc1OCC	.	7%	-1%
COc1ccc(-n2c(CCc3ccccc3)nnc2SCC(=O)c2ccc(Cl)cc2)cc1	-4%	4%	?
CC(C)c1cc(C(C)C)c(S(=O)(=O)Nc2cccc3cccnc23)c(C(C)C)c1	.	0.05µM*	-90%
O=C(Nc1ccc(C(=O)N2CCOCC2)cc1)Nc1ccc(Cl)cc1Cl	2%	17%	4%
C=C(C(=O)c1ccccc1)C(C(=C)C(=O)c1ccccc1)c1ccc(OC)cc1	.	26%	-8%
CCOC(=O)c1c(-c2ccc(OC)cc2)csc1/N=C/N(C)C	-3%	7%	0%
Cc1ccccc1NC(=S)NN1CCN(C)CC1	6%	-27%	0%
O=C(Nc1ccc(N2CCOCC2)cc1)c1ccc([N+](=O)[O-])o1	.	11µM*	?
COc1ccc(CN2CCN(C(=O)CC(C)C)CC2)cc1	.	-19%	9%
COc1ccc(C(=O)Nc2ccccc2SCc2cc(=O)n3nc(C)sc3n2)cc1OC	.	1%	-2%
C=CCN(CC=C)C(=S)NC(=O)c1ccc(-c2ccccc2)cc1	1%	0.5µM*	1µM*
CCOC(=O)Cc1csc(NC(=S)NC(=O)c2ccc([N+](=O)[O-])cc2)n1	-4%	10µM*	?
CS(=O)(=O)NNC(=O)c1sccc1OCc1ncc(C(F)(F)F)cc1Cl	.	21%	-6%
CCn1c(S(=O)(=O)O)nc2ccccc21	.	6%	-1%
CC1CCC(NC(=O)c2ccc3c(c2)OCO3)CC1 (centres undefined)	.	10µM*	?
O=C(O)CNC(=O)CC1S/C(=N/N=C2/NC(=O)CS2)NC1=O (centres undefined)	-4%	-17%	-11%
CC(=O)Nc1c(C)ccc2nsnc12	2%	?	-6%
Cc1cccc(NC(=O)NC(C)CCc2ccccc2)c1 (centres undefined)	4%	13%	1%
Cc1cccc(C)c1NC(=O)CN(C1CCCCC1)S(C)(=O)=O	.	0%	-5%
Cn1c(=S)oc2ccccc21	.	-2%	-10%
CCOCC(=O)N1CCN(c2ccccc2OC)CC1	1%	-1%	-10%[10 µM]
SMILES	Luc counter	RORg inh	Gal4-VP16 FLuc
CCOc1ccccc1NC(=O)CCC(=O)Nc1ccccc1OCC	-4%	2%	-7%
COc1ccc(NS(=O)(=O)c2ccc3c(c2)OCCO3)cc1OC	.	?	7.1µM*
CC(=O)N(C(C)=O)c1ncc2c([nH]c3ccccc32)c1C#N	-3%	1%	-10%
O=C(CN1C(=O)c2cccc3cccc1c23)NC1CCCC1	.	-9%	1%
CN(C)C(=O)c1ccc(Nc2ncnc3sc4c(c23)CCCCC4)cc1	.	-17%	9%
CCOC(=O)N1CCC2(CC1)C(C#N)=C(N)Oc1c2sc2nc(C)cc(C)c12	-1%	8.9µM*	?
NS(=O)(=O)c1cc(Br)c(N=Nc2ccc(O)c3ncccc23)c(Br)c1	-5%[7.66 µM]	.	.
Cn1cnc(S(=O)(=O)N2CCN(C(c3ccccc3)c3ccccc3)CC2)c1	.	1%	-11%
O=c1[nH]c(N/N=C\c2ccc3c(c2)OCO3)nc2ccccc12	-22%	?	?
COc1ccc(-c2cn3cccnc3n2)cc1NC(=O)C(C)Oc1ccccc1 (centres undefined)	.	-1%	-2%
COc1ccc(Br)cc1/C=C/C(=O)Nc1ccc2ccccc2c1	3%	36%	-9%
COc1ccc(-n2nc([N+](=O)[O-])c(=NCCC3=CCCCC3)n2O)cc1	1%	22%	4%
